PubChem BioAssay (NCI)
About 79,000 compounds went through this panel and 15% of them were active in at least one assay; those are over-represented in the sample as a whole. Values without a mark were called inactive. Activity calls are given as the source filed them. Cut-off read from the data, not from the text of the source: active = growth inhibition above about 70%; inactive = the rest.

Legend:
[1] = NCI Yeast Anticancer Drug Screen. Data for the rad50 strain (AID 155);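 note: 0% = growth of vehicle-only cultures of the same strain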; conditions: S. cerevisiae rad50 strain growth inhibition, stronger effect = higher value
Procedure, shortened: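 Compounds were tested on a yeast strain with an engineered DNA damage repair alteration; the reported value is growth inhibition normalised to vehicle treatment.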

[2] = NCI Yeast Anticancer Drug Screen. Data for the mec2-1 strain (AID 157); conditions: S. cerevisiae mec2-1 strain, stronger effect = higher value
Procedure, shortened: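 Compounds were applied to mec2-1 yeast cells. Their growth was then compared with that of vehicle-treated cultures to give growth inhibition.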

[3] = NCI Yeast Anticancer Drug Screen. Data for the sgs1 mgt1 strain (AID 161);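 note: 0% = growth of cultures given vehicle only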; conditions: S. cerevisiae sgs1 mgt1 strain, stronger effect = higher value
Procedure, shortened: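 Percent growth inhibition was derived by comparing compound-exposed mutant yeast with vehicle-exposed cultures. The strain carries alterations in DNA damage repair.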

[4] = NCI Yeast Anticancer Drug Screen. Data for the cln2 rad14 strain (AID 165);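 note: 0% = growth equal to vehicle treated cultures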; conditions: S. cerevisiae cln2 rad14 strain, stronger effect = higher value
Procedure, shortened: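 Strain: cln2 rad14 yeast, altered in cell cycle control and DNA damage repair. Read-out: growth inhibition vs vehicle.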

[5] = NCI Yeast Anticancer Drug Screen. Data for the bub3 strain (AID 167); conditions: S. cerevisiae bub3 mutant strain, stronger effect = higher value
Procedure, shortened: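 Growth of a checkpoint-deficient yeast mutant is measured after compound exposure. Values represent inhibition relative to vehicle.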

[6] = NCI Yeast Anticancer Drug Screen. Data for the mlh1 rad18 strain (AID 175); conditions: S. cerevisiae mlh1 rad18 strain growth inhibition, stronger effect = higher value
Procedure, shortened: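 A repair-deficient yeast strain is exposed to test compound, and growth is scored relative to vehicle-treated controls.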

[7] = at 5.0 µM (retest, dose inferred, filed as 0.5)
[8] = at 50.0 µM (retest, dose inferred, filed as 5.0)

Compound: Cc1cccc(/C=N/Nc2ccccn2)n1
- growth inhibition [1, 7]: 22%
- growth inhibition [1, 8]: 27%
- growth inhibition ([1]; at 50.0 µM): 83% (active)
- growth inhibition [2, 7]: 17%
- growth inhibition [2, 8]: 37%
- growth inhibition ([2]; at 50.0 µM): 78.8% (active)
- growth inhibition [3, 7]: 20%
- growth inhibition [3, 8]: 38%
- growth inhibition ([3]; at 50.0 µM): 37.1%
- growth inhibition [4, 7]: 17%
- growth inhibition [4, 8]: 37%
- growth inhibition ([4]; at 50.0 µM): 23.8%
- growth inhibition [5, 7]: 15%
- growth inhibition [5, 8]: 41%
- growth inhibition ([5]; at 50.0 µM): 37.6%
- growth inhibition [6, 7]: 21%
- growth inhibition [6, 8]: 42%
- growth inhibition ([6]; at 50.0 µM): 87.6% (active)

Compound: Oc1c(Br)cc(Br)cc1C=Nc1ccc(Br)cc1
- growth inhibition [1, 7]: 68%
- growth inhibition [1, 8]: 98% (active)
- growth inhibition ([1]; at 50.0 µM): 80.8% (active)
- growth inhibition [2, 7]: 55%
- growth inhibition [2, 8]: 99% (active)
- growth inhibition ([2]; at 50.0 µM): 91.5% (active)
- growth inhibition [3, 7]: 72% (active)
- growth inhibition [3, 8]: 98% (active)
- growth inhibition ([3]; at 50.0 µM): 89.6% (active)
- growth inhibition [4, 7]: 44%
- growth inhibition [4, 8]: 99% (active)
- growth inhibition ([4]; at 50.0 µM): 89.2% (active)
- growth inhibition [5, 7]: 73% (active)
- growth inhibition [5, 8]: 99% (active)
- growth inhibition ([5]; at 50.0 µM): 89% (active)
- growth inhibition [6, 7]: 88% (active)
- growth inhibition [6, 8]: 98% (active)
- growth inhibition ([6]; at 50.0 µM): 87.1% (active)

Compound: COC(=O)CNC(=O)C(F)(F)F
- growth inhibition [1, 7]: -160%
- growth inhibition [1, 8]: -152%
- growth inhibition ([1]; at 50.0 µM): 81.8% (active)
- growth inhibition [2, 7]: -47%
- growth inhibition [2, 8]: -49%
- growth inhibition ([2]; at 50.0 µM): 68.1%
- growth inhibition [3, 7]: -61%
- growth inhibition [3, 8]: -58%
- growth inhibition ([3]; at 50.0 µM): 71.7% (active)
- growth inhibition [4, 7]: -61%
- growth inhibition [4, 8]: -66%
- growth inhibition ([4]; at 50.0 µM): 75.6% (active)
- growth inhibition [5, 7]: -65%
- growth inhibition [5, 8]: -73%
- growth inhibition ([5]; at 50.0 µM): 59.1%
- growth inhibition [6, 7]: -141%
- growth inhibition [6, 8]: -111%
- growth inhibition ([6]; at 50.0 µM): 80.5% (active)

Compound: COc1c(Br)c(=O)n(C)c(=O)n1C
- growth inhibition [1, 7]: -11%
- growth inhibition [1, 8]: 99% (active)
- growth inhibition ([1]; at 50.0 µM): 89% (active)
- growth inhibition [2, 7]: -10%
- growth inhibition [2, 8]: 99% (active)
- growth inhibition ([2]; at 50.0 µM): 87.8% (active)
- growth inhibition [3, 7]: -29%
- growth inhibition [3, 8]: 98% (active)
- growth inhibition ([3]; at 50.0 µM): 91.2% (active)
- growth inhibition [4, 7]: -4%
- growth inhibition [4, 8]: 99% (active)
- growth inhibition ([4]; at 50.0 µM): 88.3% (active)
- growth inhibition [5, 7]: -26%
- growth inhibition [5, 8]: 99% (active)
- growth inhibition ([5]; at 50.0 µM): 89.2% (active)
- growth inhibition [6, 7]: -11%
- growth inhibition [6, 8]: 99% (active)
- growth inhibition ([6]; at 50.0 µM): 89% (active)

Compound: CC(=O)OCC1CC2OC2CC1C (stereo not given)
- growth inhibition [1, 7]: 1%
- growth inhibition [1, 8]: 2%
- growth inhibition ([1]; at 50.0 µM): 70.1% (active)
- growth inhibition [2, 7]: 6%
- growth inhibition [2, 8]: -5%
- growth inhibition ([2]; at 50.0 µM): 50.1%
- growth inhibition [3, 7]: 15%
- growth inhibition [3, 8]: 7%
- growth inhibition ([3]; at 50.0 µM): 70.4% (active)
- growth inhibition [4, 7]: 34%
- growth inhibition [4, 8]: 9%
- growth inhibition ([4]; at 50.0 µM): 68.1%
- growth inhibition [5, 7]: 27%
- growth inhibition [5, 8]: 19%
- growth inhibition ([5]; at 50.0 µM): 75% (active)
- growth inhibition [6, 7]: -12%
- growth inhibition [6, 8]: -26%
- growth inhibition ([6]; at 50.0 µM): 63%

Compound: COc1ccc2nc(NC(=O)Nc3c(Cl)cccc3Cl)sc2c1
- growth inhibition [1, 7]: 13%
- growth inhibition [1, 8]: 99% (active)
- growth inhibition ([1]; at 50.0 µM): 98.4% (active)
- growth inhibition [2, 7]: -3%
- growth inhibition [2, 8]: 99% (active)
- growth inhibition ([2]; at 50.0 µM): 99.3% (active)
- growth inhibition [3, 7]: 20%
- growth inhibition [3, 8]: 99% (active)
- growth inhibition ([3]; at 50.0 µM): 99% (active)
- growth inhibition [4, 7]: 15%
- growth inhibition [4, 8]: 98% (active)
- growth inhibition ([4]; at 50.0 µM): 97.6% (active)
- growth inhibition [5, 7]: 2%
- growth inhibition [5, 8]: 99% (active)
- growth inhibition ([5]; at 50.0 µM): 98.7% (active)
- growth inhibition [6, 7]: 30%
- growth inhibition [6, 8]: 98% (active)
- growth inhibition ([6]; at 50.0 µM): 98.3% (active)

Compound: CCCOC(=O)C#CC(=O)OCCC
- growth inhibition [1, 7]: 37%
- growth inhibition [1, 8]: 96% (active)
- growth inhibition ([1]; at 50.0 µM): 94.6% (active)
- growth inhibition [2, 7]: 29%
- growth inhibition [2, 8]: 99% (active)
- growth inhibition ([2]; at 50.0 µM): 63%
- growth inhibition [3, 7]: 43%
- growth inhibition [3, 8]: 99% (active)
- growth inhibition ([3]; at 50.0 µM): 48.8%
- growth inhibition [4, 7]: 21%
- growth inhibition [4, 8]: 99% (active)
- growth inhibition ([4]; at 50.0 µM): 93.6% (active)
- growth inhibition [5, 7]: 25%
- growth inhibition [5, 8]: 99% (active)
- growth inhibition ([5]; at 50.0 µM): 7.3%
- growth inhibition [6, 7]: 69%
- growth inhibition [6, 8]: 99% (active)
- growth inhibition ([6]; at 50.0 µM): 74.6% (active)

Compound: Cc1ccc(S(=O)(=O)CC2(Br)CCc3ccccc3C2=O)cc1 (stereo not given)
- growth inhibition [1, 7]: 39%
- growth inhibition [1, 8]: 71% (active)
- growth inhibition ([1]; at 50.0 µM): 74.8% (active)
- growth inhibition [2, 7]: 31%
- growth inhibition [2, 8]: 15%
- growth inhibition ([2]; at 50.0 µM): 62.5%
- growth inhibition [3, 7]: 40%
- growth inhibition [3, 8]: 74% (active)
- growth inhibition ([3]; at 50.0 µM): 75.3% (active)
- growth inhibition [4, 7]: 1%
- growth inhibition [4, 8]: 18%
- growth inhibition ([4]; at 50.0 µM): 38.6%
- growth inhibition [5, 7]: 12%
- growth inhibition [5, 8]: 60%
- growth inhibition ([5]; at 50.0 µM): 42.5%
- growth inhibition [6, 7]: 23%
- growth inhibition [6, 8]: 48%
- growth inhibition ([6]; at 50.0 µM): 54.8%

Compound: COC(=O)N(C[C@@H]1C=CCCC1)c1ccccc1I
- growth inhibition [1, 7]: 29%
- growth inhibition [1, 8]: 66%
- growth inhibition ([1]; at 50.0 µM): 88.3% (active)
- growth inhibition [2, 7]: 29%
- growth inhibition [2, 8]: 61%
- growth inhibition ([2]; at 50.0 µM): 91.2% (active)
- growth inhibition [3, 7]: 26%
- growth inhibition [3, 8]: 63%
- growth inhibition ([3]; at 50.0 µM): 89.6% (active)
- growth inhibition [4, 7]: 29%
- growth inhibition [4, 8]: 34%
- growth inhibition ([4]; at 50.0 µM): 87.5% (active)
- growth inhibition [5, 7]: 47%
- growth inhibition [5, 8]: 74% (active)
- growth inhibition ([5]; at 50.0 µM): 91% (active)
- growth inhibition [6, 7]: 41%
- growth inhibition [6, 8]: 70% (active)
- growth inhibition ([6]; at 50.0 µM): 89.9% (active)

Compound: O=[N+]([O-])c1ccccc1N=Nc1c(O)[nH]c2ccc(S(=O)(=O)O)cc12
- growth inhibition [1, 7]: 73% (active)
- growth inhibition [1, 8]: 96% (active)
- growth inhibition ([1]; at 50.0 µM): 97.7% (active)
- growth inhibition [2, 7]: 36%
- growth inhibition [2, 8]: 87% (active)
- growth inhibition ([2]; at 50.0 µM): 97.8% (active)
- growth inhibition [3, 7]: 68%
- growth inhibition [3, 8]: 93% (active)
- growth inhibition ([3]; at 50.0 µM): 95.9% (active)
- growth inhibition [4, 7]: 85% (active)
- growth inhibition [4, 8]: 94% (active)
- growth inhibition ([4]; at 50.0 µM): 95.6% (active)
- growth inhibition [5, 7]: 87% (active)
- growth inhibition [5, 8]: 97% (active)
- growth inhibition ([5]; at 50.0 µM): 97.8% (active)
- growth inhibition [6, 7]: 90% (active)
- growth inhibition [6, 8]: 98% (active)
- growth inhibition ([6]; at 50.0 µM): 98.4% (active)
